Laboratory results from PubChem BioAssay AID1241 (SRMLSC, 2008).
About 840 (70%) of roughly 1,200 compounds were called active. How the calls were made is not given here. The set was probably picked from earlier hits. Not all results are given here. Measured potencies and affinities stand elsewhere.

experiment: compounds inducing NF-kB luciferase expression – cell-based, SH-SY5Y, dose response (AID 1241); conditions: SH-SY5Y NF-kB promoter luciferase reporter; series mostly up to 30 µM; fold induction over control: at the top concentration

Fold induction over control, inactive:
CC1=C/C(=N\OS(=O)(=O)c2ccccc2)C(C)=CC1=O 0.31
Cn1c(-c2ccc(Br)o2)nc2cc(Br)ccc21 9.61
Clc1ccccc1-c1nnc(-c2cccs2)o1 9.9
O=C(Nc1nccs1)c1sc2ccccc2c1Cl 11.4 [at 15 µM]
CCCCCCOc1ccc(/C(N)=N/O)cc1 11.4
CCCCCCOc1ccc(OC(=O)c2ccncc2)cc1 5.72
N#Cc1c(NCCO)nc(NCc2ccccc2)c2c1CCN(Cc1ccccc1)C2 0.9
Cc1ccccc1NC(=O)/C=C/c1ccc([N+](=O)[O-])s1 5.73 [at 15 µM]
CCC(=O)Nc1cccc(C(=O)/C=C/c2ccccc2)c1 9 [at 15 µM]
Cc1ccc(NC(=O)/C=C/c2cccs2)c([N+](=O)[O-])c1 10.2
Cc1nn(Cc2ccccc2)c(Cl)c1/C=C/C(=O)OCC(=O)N1CCCC1=O 1.01
Cc1cccc(NC(=O)c2csnn2)n1 1.22
COc1ccc(OCCOC(=O)c2[nH]c(C)c(C(C)=O)c2C)cc1 0.69
Cc1ccc(Nc2nc(N)nc(CSc3ncccn3)n2)cc1 8.11
Cc1cc(N2CCOCC2)ccc1/C=C1/SC(=O)NC1=O 3.2
Cc1ccc(/C=N/N=C/c2ccc(C)s2)s1 16.3
CCOC(=O)c1ccc(NC(=O)N2CCc3ccccc32)cc1 9.88
CCCCNC(=O)c1cc(-c2ccc(F)cc2)on1 20.1
COc1ccc2c(=O)c(-c3ccccc3)coc2c1 9.03
CN(C)c1ccc(C(=S)NCc2ccco2)cc1 4.68
Cc1nnc(SCC(=O)Nc2nsc(-c3ccc(C(C)(C)C)cc3)n2)s1 10.8
COc1ccc(C2=NN3C(C2)c2ccccc2OC32C(=O)N(C)c3ccccc32)cc1 (stereo not drawn) 8.01
CC(=O)c1cc(N2CCOCC2)ccc1[N+](=O)[O-] 1.03
O=C(O)/C=C\C(=O)Nc1ccccc1C#Cc1ccccc1 1.8
CC(C)Cc1cc(C(=O)Nc2cc(Br)ccc2O)no1 2.37
CC(C)c1cc(C(=O)Nc2cc(Br)ccc2O)no1 2.7
CCc1cc(C(=O)Nc2ccc(C)cc2Br)cs1 7.97
O=C(CCC(=O)c1cccs1)c1cccs1 10.6
Cc1ccc(C(=O)COC(=O)c2ccc(O)cc2)cc1 10.9
O=C(CC(SCc1ccco1)c1ccc(O)cc1)c1cccs1 (stereo not drawn) 11.4
Cc1ccc(C)c(OCC(=O)O/N=C(\N)c2ccccn2)c1 5.69
CC(C)c1ccc(/C=N/NC(=O)c2c(Cl)cnn2C)cc1 9.29
CC(=O)c1sc(NC(=O)c2cccc(C)c2)nc1C 10.6
O=C(Nc1cccnc1)c1cc(-c2ccc3c(c2)OCO3)on1 12 [at 15 µM]
O=c1c2c(nc3cc(-c4ccccc4)[nH]n13)CCS2 3.49
Cc1ccc(CN2CN(S(=O)(=O)c3cccs3)c3nc4ccccc4nc32)cc1 1.19
Nc1c(C(=O)C2CC2)sc2nc3c(cc12)CCC3 10.5
CCOC(=O)c1sc2nc3c(cc2c1N)COC(C)(C)C3 11
Cc1cccc(NC(=O)c2cc3ccccc3o2)c1 11.9
O=C(Nc1ccc(Cl)cn1)c1ccc([N+](=O)[O-])o1 12.4
COc1ccc(NC(=O)c2cc3ccccc3o2)cc1 11.5
O=C(Nc1cccc(Br)c1)c1cc2ccccc2o1 10.1
COc1ccc2oc(=N)c(C(=O)Nc3ccccc3)cc2c1 12.7
CCN1C/C(=C/c2ccc(N3CCOCC3)cc2)C(=O)/C(=C/c2ccc(N3CCOCC3)cc2)C1 13 [at 15 µM]
Cc1ccc(NC(=O)/C(C#N)=C(\N)C(Cl)(Cl)Cl)nc1 5.72 [at 7.5 µM]
CN1CCN(CC(=O)Nc2ccccc2[N+](=O)[O-])CC1 1.19
N/C(=N\OC(=O)COc1ccc(Cl)cc1Br)c1ccncc1 9.84
COc1ccccc1/C=N\Nc1cn[nH]c(=O)c1Cl 1.17
